Nine compounds from PubChem BioAssay can be followed below.

Experiment [1] can be described thus: differential killing of epithelial or mesenchymal cells, primary screen, imaging, PC-3E GFP, TEM4-18 mCherry, co-culture (AID 1345086).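 On all read-outs here: cells exposed to compound for 72 h before imaging.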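 On red/green cell ratio (normalised): normalised mesenchymal count divided by normalised epithelial count so high means epithelial killing.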 The following applies: imaging cell counts, at 1 µM; for red/green cell ratio (normalised): actives lie on both sides.
For experiment [2], the system named is Aerobactin synthetase IucA (Klebsiella pneumoniae hvKP1). Description: Biochemical IucA enzyme inhibition primary screen of the Spectrum library (AID 1346200; call rule not given here;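 further: 100% = wells without compound and 0% = wells lacking enzyme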). The note with it: malachite green pyrophosphate, A620, at 8 µM, stronger effect = lower value.
The target of experiment [3] is Mitogen-activated protein kinase 7 (Homo sapiens) (UniProt Q13164). Description: ERK5 transactivation activators in reporter cells, primary screen, cell-based, HTS (AID 1508626;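 active means luciferase signal above three times the same-plate solvent-only control wells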;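 further: luciferase driven by Gal4-ERK5 fusion binding five Gal4 sites before minimal TATA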). The following applies: HeLa Gal4-ERK5 transactivation, 18 h, at 5 µM, stronger effect = higher value.
Chain of Mitogen-activated protein kinase 7 (Homo sapiens) (Q13164 whole entry, looked up, the tested form may be a part): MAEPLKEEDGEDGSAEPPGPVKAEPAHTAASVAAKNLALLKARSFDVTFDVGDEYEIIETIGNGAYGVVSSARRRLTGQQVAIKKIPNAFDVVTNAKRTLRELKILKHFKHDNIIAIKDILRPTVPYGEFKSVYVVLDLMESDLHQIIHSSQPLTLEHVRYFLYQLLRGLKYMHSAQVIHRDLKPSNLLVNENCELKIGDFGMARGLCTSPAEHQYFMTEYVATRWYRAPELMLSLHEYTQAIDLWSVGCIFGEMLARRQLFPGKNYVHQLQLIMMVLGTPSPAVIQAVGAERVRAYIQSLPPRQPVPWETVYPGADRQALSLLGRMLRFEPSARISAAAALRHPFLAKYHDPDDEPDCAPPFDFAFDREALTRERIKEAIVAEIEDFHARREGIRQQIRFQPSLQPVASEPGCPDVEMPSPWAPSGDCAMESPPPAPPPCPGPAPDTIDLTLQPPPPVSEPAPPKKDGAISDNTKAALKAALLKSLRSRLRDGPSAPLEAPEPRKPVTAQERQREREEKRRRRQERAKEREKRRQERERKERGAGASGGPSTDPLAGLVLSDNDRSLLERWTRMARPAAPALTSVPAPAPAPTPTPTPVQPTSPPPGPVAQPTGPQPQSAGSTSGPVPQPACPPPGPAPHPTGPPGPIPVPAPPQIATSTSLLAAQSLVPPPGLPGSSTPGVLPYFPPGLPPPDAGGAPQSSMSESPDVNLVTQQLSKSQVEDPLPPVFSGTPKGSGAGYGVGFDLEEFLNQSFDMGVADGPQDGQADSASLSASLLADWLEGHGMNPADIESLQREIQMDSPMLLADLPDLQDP
A short description of experiment [4]: polyglutamine-triggered caspase-3 activation inhibitors, cell-based (AID 1583). The following applies: polyglutamine-induced caspase-3 activation, cell assay; stronger effect = higher value;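 tested at 10 µM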.
The nature of experiment [5]: suppressors of polyQ aggregation in yeast, 75Q-TubU reporter (AID 1593). The note with it: Yeast 75Q polyglutamine aggregation reporter.
Experiment [6] in a line: rescue of polyQ-huntingtin neuronal dysfunction in worms, whole organism, C. elegans mechanosensory neurons, N-terminal huntingtin (AID 1599). The note with it: touch response, stronger effect = higher value.
Experiment [7] in a line: inhibitors of mitochondrial cytochrome c release, biochemical, purified mitochondria (AID 1603).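 Further: mouse liver mitochondria challenged with calcium chloride; signal normalized to the plate average as 100%.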 The following applies: stronger effect = lower value.
A short description of experiment [8]: inhibitors of polyQ protein aggregation (AID 1604). The following applies: polyglutamine-induced protein aggregation inhibition assay; stronger effect = higher value; tested at 2.5 µM.
A short description of experiment [9]: enhancers of glutamate uptake in motor neurons, MN-1 cell line (AID 1612).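 Further: tested at 1 µM final; 0% = mean of DMSO vehicle wells on each plate; positive means more glutamate uptake than control and negative means less.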 The following applies: MN-1 motor neuron cells, stronger effect = higher value.
Experiment [10] can be described thus: reducers of polyQ inclusions in PC12 cells, cell-based, NGF-treated PC12, GFPQ80 (AID 1614).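 Further: lower means fewer inclusions and 0 means no inclusions at all.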 The following applies: PC12 NGF-treated GFP-polyQ80 inclusion reduction.
Experiment [11] can be described thus: suppressors of polyglutamine aggregation in yeast, 75Q-TubH (AID 1616). The following applies: S. cerevisiae 75Q-TubH polyglutamine aggregation suppression; stronger effect = higher value.
Experiment [12] can be described thus: liver-stage malaria parasite growth inhibition, primary screen, cell-based, HepG2, luciferase luminescence, HepG2 viability (AID 624349; in the data active means parasite load remaining mostly below about 12%, no sharp cut-off; inactive means mostly above about 10%;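 further: 100% = mean of DMSO negative control wells on the same plate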). The following applies: P. berghei liver stage in HepG2, luciferase luminescence, concentration not given here; parasite load remaining: stronger effect = lower value; viability: measured here: HepG2 viability without parasites.
Experiment [13] is described as follows: sensitizers of A549 cells to miR-34 induction, primary screen, imaging, A549 dox-inducible miR-34, nuclei and caspase counts (AID 1347080;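 active means compounds whose cell count with miR-34 switched on is under 0.7 times the count with it off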). The following applies: A549 miR-34 inducible, Hoechst nuclei count, 48 h.
Setting [14] is: measured here: epithelial PC-3E GFP cell survival.
The mark [15] stands for this setting: measured here: mesenchymal TEM4-18 mCherry cell survival.
The mark [16] stands for this setting: measured here: relative caspase fold change +Dox/-Dox.
Setting [17] is: measured here: total cells with miR-34 induction, stronger effect = lower value.
Setting [18] is: measured here: total cells without miR-34 induction.

“And” between values parts separate entries of the source, which are not always exact repeats. Equal values may be shown once. For some assays here: Entries with a potency or affinity are not part of this list. The source made the active and inactive calls.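 How the source made its calls, unless noted: active means compounds killing one labelled cell type while sparing the other, by normalised counts and ratio limits, not self-fluorescent; inactive means the rest.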

For the compound `CC1=CC(=O)c2c(O)cccc2C1=O`, the red/green cell ratio (normalised) in [1] is 0.13 (inactive). For the same compound, the normalised cell number amounted to 0.08 in [1] (setting [14]) and 0.01 in experiment [1] (setting [15]). For the same compound, the activity remaining in experiment [2] was 112% (inactive). The luciferase signal in experiment [3] was 276 AU (active).
Broadly, the inhibition is the change of the read-out against control, counted positive when it falls. In general, viability refers to the share of living cells, or the viability signal relative to a control. Compound `CC1[C@H](C)OC(=O)CC(O)CC(O)CC(O)CCC(O)C(O)C[C@]2(O)CC(O)C(C(=O)O)C(CC(OC3O[C@H](C)[C@@H](O)[C@H](N)[C@@H]3O)/C=C/C=C/C=C/C=C/CC/C=C/C=C/[C@H](C)[C@H]1O)O2` (stereo partly drawn) had an inhibition in experiment [4] of 3.51%. For the same compound, the score in experiment [5] was -0.11. Besides, the rescue above control in experiment [6] turned out to be 3.77. Further, in experiment [7], the cytochrome c release ratio stood at 0.93. The same compound came in with an inhibition of aggregation in experiment [8] of 30.3%. Also, the glutamate uptake change in experiment [9] amounted to 9.44%. For the same compound, the inclusion score in [10] worked out at 2. For the same compound, in [11], the aggregation suppression score was determined as 0.00787. For the same compound, in [12], the parasite load remaining was 87.6% (inactive) and 108% (inactive). Also, the viability in experiment [12] is 71.5% and 89.6%. Also, the red/green cell ratio (normalised) in experiment [1] was 1.28 (inactive). Besides, the normalised cell number in experiment [1] (setting [14]) was found to be 0.98; in [1] (setting [15]) it was 1.25. For the same compound, the activity remaining in experiment [2] is 89.3% (inactive). Further, the fold change in [13] (stronger effect = lower value) was 0.841 (inactive); in experiment [13] (setting [16]), 0.89. For the same compound, the cell count is 11200 in experiment [13] (setting [17]) and 13400 in experiment [13] (setting [18]).
On to `CC(=O)O[C@@H]1C[C@@]2(C)[C@H](c3ccoc3)C[C@H]3O[C@]32[C@]2(C)C(=O)C(O)=C3C(C)(C)C(=O)C=C[C@]3(C)C12` (stereo partly drawn), for which the red/green cell ratio (normalised) in [1] is 0.93 (inactive). Besides, the normalised cell number in [1] (setting [14]) was found to be 0.15; in experiment [1] (setting [15]), 0.14. Moreover, the activity remaining in experiment [2] was 102% (inactive).
On to `Nc1ncn[nH]1`, for which, in [1], the red/green cell ratio (normalised) is 1.3 (inactive). Besides, the values for the normalised cell number in experiment [1] (setting [14]) and in experiment [1] (setting [15]) were 0.82 and 1.07, respectively. In addition, the activity remaining in experiment [2] was 92.7% (inactive). Further, in experiment [3], the luciferase signal was 24 AU (inactive).
In turn, `C[C@@H]1O[C@@H](O[C@H]2C[C@@H](O)[C@]3(CO)C4C(CC[C@]3(O)C2)[C@@]2(O)CC[C@H](C3=CC(=O)OC3)[C@@]2(C)C[C@H]4O)[C@H](O)[C@H](O)[C@H]1O` (stereo partly drawn) came in with an inhibition in experiment [4] of 78.5%. Moreover, in [5], the score was determined as 1.02. The same compound displayed a rescue above control in experiment [6] of 3.58. In addition, the cytochrome c release ratio in experiment [7] turned out to be 1.01. In addition, in experiment [8], the inhibition of aggregation was found to be 75%. Moreover, the glutamate uptake change in [9] is -21.6%. The compound also had an inclusion score in experiment [10] of 2. Also, the aggregation suppression score in [11] turned out to be 1.24. Besides, the parasite load remaining in [12] was 242% (inactive) and -0.205% (inactive). In addition, the viability in [12] was 38.6% and 15.3%. Moreover, the red/green cell ratio (normalised) in experiment [1] was 0.13 (inactive). Also, the figures for the normalised cell number in experiment [1] (setting [14]) and in experiment [1] (setting [15]) were 0.14 and 0.02, respectively. Besides, in experiment [2], the activity remaining is 122% (inactive). In addition, the fold change is 0.536 (active) in [13] (stronger effect = lower value) and 2.2 in experiment [13] (setting [16]). In addition, the cell count in experiment [13] (setting [17]) was 195; in [13] (setting [18]), 364.
`CC1(C)C(=O)C=C[C@@]2(C)C1C[C@@H](O)[C@]1(C)C2CC[C@@]2(C)[C@H](c3ccoc3)OC(=O)[C@H]3O[C@]321` (stereo partly drawn): the red/green cell ratio (normalised) in experiment [1] is 1.08 (inactive). Also, the normalised cell number in experiment [1] (setting [14]) was determined as 0.88; in experiment [1] (setting [15]), 0.95. Further, the activity remaining in experiment [2] was 88.4% (inactive).
For `C[C@H]1C[C@@H](O)[C@]2(O)[C@@]13CC(=O)OC[C@@]2(C)[C@](C)(O)C(=O)C3`, the red/green cell ratio (normalised) in experiment [1] was 1.18 (inactive). Also, the normalised cell number in [1] (setting [14]) was found to be 0.96; in experiment [1] (setting [15]) it was 1.13. For the same compound, the activity remaining in experiment [2] is 127% (inactive). For the same compound, in experiment [3], the luciferase signal was 188 AU (inactive).
For `CC(=O)O[C@H]1C[C@@H](OC(C)=O)C(C)(C)C2C[C@@H](OC(C)=O)[C@]3(C)C(CC[C@@]4(C)[C@H](c5ccoc5)C(=O)[C@H]5O[C@]543)[C@]21C` (stereo partly drawn) the same measures were 1.03 (inactive), 1.08, 1.12, 109% (inactive) and 132 AU (active).
For the compound `COc1cc2c(cc1OC)[C@@H]1C(=O)c3ccc4c(c3O[C@@H]1CO2)CC(C(C)C)O4` (stereo partly drawn), the red/green cell ratio (normalised) in [1] is 1.13 (inactive). For the same compound, the normalised cell number is 0.56 in experiment [1] (setting [14]) and 0.64 in [1] (setting [15]). For the same compound, in [2], the activity remaining is 114% (inactive).
